# This is a sample that favours compounds with a hit; in the whole collection about 4% have one here.
# KKLEB tox: cytotoxicity in KKLEB CF airway cells, primary screen, cytotoxicity control for CF NF-kB inhibitor project, cell-based, uHTS, fluorescence assay plates; KKLEB CF airway cells viability, ATPlite luminescence, overnight; hits give low values; cells stimulated with P. aeruginosa culture filtrate; activity change (cytotoxicity), % at 5 µM; 360,000 compounds, 0.36% hits; AID 602141, 2011;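 active means corrected activity change at or below -50% at 5 µM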
# Peg3 prom inh: Peg3 promoter-driven luciferase inhibitors, primary screen, cell-based, HeLa, luciferase luminescence; HeLa PEG-Prom luciferase reporter, overnight; inhibition, % at 20 µM; 360,000 compounds, 1.7% hits;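 active means inhibition of at least 50% at 20 µM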
# CF NFkB block: inhibitors of PAF-induced NF-kB signaling, primary screen, cell-based, GFP fluorescence, uHTS. KKLEB NF-kB-GFP reporter, GFP fluorescence overnight. inhibition, % at 5 µM. 360,000 compounds, 0.86% hits. AID 588850, 2011;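 active means at least 50% inhibition at 5 µM, scaled per plate between neutral and stimulator controls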;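 further: PAF is a Pseudomonas aeruginosa culture filtrate used as stimulus; plate controls were PAF-stimulated DMSO wells for no effect and unstimulated DMSO wells for full effect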
# HIF-2a block: HIF-2a reporter inhibitors, primary screen, luminescence, 786-0 RCC cells; 360,000 compounds, 0.72% hits; 786-0 RCC cells HIF-2a reporter, luciferase luminescence, overnight; AID 624352, 2012; inhibition, % at 18.8 µM;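 active means inhibition of the luminescence signal of 40% or more relative to plate controls, in a single-dose primary screen at 18.75 µM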
# TROY signal inh: inhibitors of TROY-driven NF-kB signaling, primary screen, Q293 LMP1-TROYcd cells, NF-kB luciferase, uHTS | 360,000 compounds, 0.98% hits | Q293 LMP1-TROYcd NF-kB luciferase reporter, 4 h | inhibition, % at 10 µM;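 active means compounds whose plate-normalised and pattern-corrected inhibition of the luciferase reporter signal at the single screening dose is 50% or more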
# TWEAK-Fn14 inh: inhibitors of TWEAK-Fn14 signaling, primary screen, luciferase reporter cells, uHTS | AID 1159606, 2016 | TWEAK-stimulated Fn14 reporter cells, luciferase luminescence, 8 h | inhibition, % at 10 µM | 360,000 compounds, 2% hits; in the data active means inhibition above about 50%
# An asterisk follows results filed as active; / = not tested or not shown.
SMILES,KKLEB tox,Peg3 prom inh,CF NFkB block,HIF-2a block,TROY signal inh,TWEAK-Fn14 inh
CCCCNc1c(-c2ccc(OC)c(SC(C)CC)c2)nc2ccc(C)cn12 (configuration not stated),-18.0,100.4*,41.2,-34.0,14.9,40.6
Cn1cc(CN2CCC(n3nccc3NC(=O)C3CCCC3)CC2)cn1,5.1,10.4,-14.8,11.8,-3.2,-3.9
O=C(Nc1ccc(F)cc1)c1ccccc1Oc1ccc(C(F)(F)F)cc1[N+](=O)[O-],-14.2,27.5,16.1,1.9,17.9,11.1
CCOC(=O)c1c(-c2ccccc2)oc2ccc(OCC(O)CN(C)C)cc12 (configuration not stated),-1.0,105.3*,-3.8,5.8,-147.1,-54.8
CCOC(=O)c1c(C)n(-c2ccc(C)cc2)c2ccc(OCC(O)CN3CCN(C)CC3)cc12 (configuration not stated),-8.5,78.5*,4.3,13.5,-24.9,-15.3
O=C(OCc1ccc(COC(=O)c2ccc(O)cc2)cc1)c1ccc(O)cc1,17.9,13.4,28.9,-47.5,60.7*,24.9
COc1ccccc1Nc1ccc2nonc2c1[N+](=O)[O-],7.7,12.3,-6.8,18.6,-25.1,89.3*
O=C(NCc1ccccn1)c1ccc(Cl)c(S(=O)(=O)N2CCCCC2)c1,7.0,14.3,-19.3,7.9,5.3,-21.7
CCN(CC)c1ccc(-c2nnc(SCC(=O)Nc3ccccc3C#N)n2-c2ccccc2)cc1,1.9,23.0,-2.6,21.4,/,74.9*
c1ccc(CNc2nc(NCc3cccs3)nc3ccsc23)cc1,-20.2,11.0,-0.3,-8.0,61.4*,8.4
CC(C)C[C@H](N)c1nnc(S(=O)(=O)Cc2cccc(F)c2)o1,0.8,66.8*,28.0,18.9,-2.5,7.7
O=C(CSc1nnnn1-c1ccccc1Cl)Nc1ccc2c(c1)OCCO2,-11.1,2.1,5.2,-30.4,54.0*,75.8*
COc1ccc(-c2nn(-c3ccccc3)cc2/C=N/N2C(=O)CSC2=S)cc1,-21.0,56.6*,19.0,42.6*,-33.1,61.6*
CCSc1nnc(NC(=O)c2ccc(F)c(S(=O)(=O)N3CCOCC3)c2)s1,1.4,5.8,9.9,-9.6,1.3,-0.2
Cc1sc2ncnc(N3CCC(C(=O)Nc4cc(Cl)ccc4Cl)CC3)c2c1C,-8.6,16.7,-5.2,1.2,40.4,9.7
COC(=O)[C@H](c1ccccc1Cl)N1CCc2sccc2C1,21.4,12.6,-25.0,5.0,13.4,-1.5
CCN1CCN(CC(=O)N2N=C(c3cccs3)CC2c2ccc(OC)c(OC)c2)C(=O)C1=O (configuration not stated),-3.3,25.8,-7.2,9.6,4.0,35.5
Cc1ccc2nsnc2c1NC(=O)CCl,3.1,4.9,-11.6,7.5,4.8,16.6
COC(=O)c1sc2nc(C)nc(SCC(=O)Nc3sccc3C(N)=O)c2c1C,-8.2,34.6,20.3,4.7,48.6,59.7*
COC(=O)Cn1c2ccc(OC)cc2c2nc3ccccc3nc21,-2.1,23.4,-1.4,5.8,-40.4,5.0
Cc1c(/C=N/NC(=O)c2ccccc2O)c2ccccn2c1C(=O)c1ccc(F)cc1,-3.3,17.8,5.5,-78.0,51.4*,65.8*
Cc1ccc(NC(=O)CSc2nccn(-c3ccc4c(c3)OCCO4)c2=O)cc1,-24.4,-14.0,9.1,-25.1,35.4,24.8
CC(=O)Nc1ccc(NC(=O)c2cc(-c3cc(C)c(C)cc3O)n[nH]2)cc1,-2.9,-19.5,9.6,-14.9,7.9,-12.7
CCN(CC)CCNC(=S)Nc1ccc2nc(N3CCCC3)cc(C)c2c1,-7.0,31.6,0.6,13.9,-19.5,-40.6
CCOC1=C2[C@H](c3ccccc3)N(S(=O)(=O)c3ccc(C)cc3)C(C(C)(C)C)[C@H]2C(C#N)(C#N)C(C#N)(C#N)C1 (some centres not stated),-28.5,77.9*,67.4*,49.0*,17.1,53.8*
SMILES,KKLEB tox,Peg3 prom inh,CF NFkB block,HIF-2a block,TROY signal inh,TWEAK-Fn14 inh
Cc1ccc(C)n1-c1cccc(NC(=O)c2ccccc2)c1,1.4,-7.1,-19.1,-82.6,-30.0,-9.1
CCOC(=O)C1=C(O)/C(=C/c2ccc(-c3ccccc3C(=O)O)o2)SC1=Nc1ccc(C)cc1,-2.2,15.1,27.6,25.6,2.5,57.7*
CCCSc1nnc(CSc2nc3ccccc3s2)n1-c1ccccc1,-4.9,29.7,9.3,9.5,53.1*,18.1
Cc1cc2nc(N3C(=O)CNC3=S)sc2cc1C,-3.3,-51.2,-19.0,-61.9,62.7*,90.2*
c1ccc(CNc2nc(NCC3CC3)nc3cc(-c4ccccc4)sc23)cc1,-3.2,83.3*,-11.4,-77.6,-73.9,-24.7
CCCCn1c(N)c(N(CCOC)C(=O)CSc2nnc(-c3ccco3)n2CC)c(=O)[nH]c1=O,-8.5,12.2,16.7,1.8,-0.1,9.4
CCN(CC)CCN(C)Cc1ccc(Br)cc1,-1.5,6.9,-2.0,-2.5,15.2,-10.2
CC(C)Oc1ccc(C(=O)Nc2nnc(C3=COCCO3)o2)cc1,11.9,-8.8,4.1,-12.0,-4.0,-9.4
COc1cc(C(=O)O/N=C2/C=C(C)C(=O)C=C2C)cc(OC)c1OC,7.7,6.7,31.1,-2.9,21.9,39.6
Cc1oc2c(C)c3oc(=O)c(CCC(=O)N[C@@H](CC(C)C)C(=O)O)c(C)c3cc2c1C,6.4,6.2,6.7,11.5,0.7,12.9
FC(F)(F)c1cc(CCN2CCNC[C@H]2Cc2cccc3ccccc23)cc(C(F)(F)F)c1,-42.3,101.4*,-7.3,7.5,-7.4,-4.6
O=C(Cn1ncc(N2CCOCC2)c(Cl)c1=O)c1ccc(Cl)cc1,-5.0,-39.7,9.3,-44.6,-23.3,-8.6
CCCC[C@@H](CNC)NC[C@H](Cc1ccc(O)cc1)NCCc1ccc(OCC)cc1,-11.8,96.6*,12.4,-1.9,4.7,-6.9
O=C(OCCN1C(=O)c2ccccc2C1=O)c1cc(S(=O)(=O)N2CCOCC2)ccc1Cl,-7.1,12.5,8.8,16.6,-8.7,26.3
CC(=O)Oc1ccccc1C(=O)Nc1ccccc1,6.9,-158.5,-1.0,-183.2,-71.1,-16.2
